Measurements taken from PubChem BioAssay.

Experiment: probe aLefty2 binding to arrayed compounds – biochemical, biotinylated probe, 635/667 nm fluorescence, primary screen (AID 1094);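 note: score merges spot fluorescence near 667 nm with spot signal-to-noise ratio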
Settings: small-molecule microarray, higher = more signal

Q: Which composite z-score does the source give for `CCCCCCCCCC(O)C1C=CC2C(=O)N(c3ccccc3)C(=O)C2N1Nc1cc(OC)c(OC)c(OC)c1` (stereo not given) here?
A: -0.163

Q: Which composite z-score does the source give for `COc1cc(C(O)C2C=CC3C(=O)N(C)C(=O)C3N2Nc2ccccc2)cc(OC)c1OC` (stereo not given) here?
A: 0.581

Q: Which composite z-score does the source give for `CCOC(=O)C1=C[C@@H](C(C)C)N(S(=O)(=O)c2ccc(C)cc2)[C@H]1c1ccc(C(F)(F)F)cc1` here?
A: 0.127

Q: With `CC(C)C(CO)N1C(=O)[C@@H]2C3C(=O)OCCC/C=C\[C@H]3OC23C=CCN(c2ccc4ccccc4c2)C(=O)[C@@H]13` (stereo not given in full) as the molecule, how does the composite z-score read?
A: -0.0928

Q: With `CCCCN1CC=CC23O[C@@H]4/C=C\CCCOC(=O)C4[C@H]2C(=O)N(CCO)[C@@H]3C1=O` (stereo not given in full) as the molecule, how does the composite z-score read?
A: -0.212

Q: With `CC(C)C(CO)N1C(=O)[C@@H]2C3C(=O)OCCC/C=C\[C@H]3OC23C=CCN(Cn2nnc4ccccc42)C(=O)[C@@H]13` (stereo not given in full) as the molecule, how does the composite z-score read?
A: -0.159

Q: For `C=CC[C@@]1(C(=O)NCCCOC)N=C(c2ccc(OCCCO)cc2)O[C@@H]1c1ccccc1N=[N+]=[N-]`, which composite z-score is on record?
A: 0.085

Q: With `C=CCNC(=O)[C@@H]1[C@H]2C(=O)O[C@H](c3ccccc3)[C@H](c3ccccc3)N2[C@H](c2ccccc2OCCO)[C@@]12C(=O)N(C(=O)OCCOC)c1ccc(C#CC3(O)CCCCCC3)cc12` as the molecule, how does the composite z-score read?
A: -0.0146

Q: With `COCCOC(=O)N1C(=O)[C@@]2(c3cc(C#CCC(C(=O)OC)C(=O)OC)ccc31)[C@H](c1ccc(OCCO)cc1)N1[C@H](c3ccccc3)[C@H](c3ccccc3)OC(=O)[C@H]1[C@@H]2C(=O)N1CCc2cc(OC)c(OC)cc2C1` as the molecule, how does the composite z-score read?
A: 0.0146

Q: For `C=CCN1C(=O)[C@]2(CCC(=O)OC(C)(C)C)N=C(c3ccc(OCCCO)cc3)O[C@@H]2c2ccccc21`, which composite z-score is on record?
A: 0.128
